SARS PLpro yeast: inhibitors of SARS-CoV papain-like protease in yeast. S. cerevisiae expressing SARS-CoV PLpro, growth rescue. Potency, µM (highest dose often 32.9 µM), inactives show at the highest dose activity, positive = growth rescue, usual class: activators. hit rate 0.19% among 330,000. AID 485353; calls by dose curve; further: potency means the concentration at half of the fitted maximal effect; 0% is about no effect; nearly all actives have a fitted effect of over 55% in size
Shiga inhibitor: inhibitors of Shiga toxin in Vero cells; Vero cells, Shiga toxin protein synthesis inhibition reporter; inhibition, % at 38.7 µM; hit rate 9.2% among 290,000; AID 2315; in the data active means inhibition mostly above about 28%, no sharp cut-off; inactive means mostly below about 43%; further: 0% is about no effect
Pf growth 96h: inhibits malaria parasite growth, 96 h; hit rate 6.9% among 320,000; Potency, µM (doses to about 28.7 µM), for inactives: at the top dose activity change, negative = inhibition, most hits filed as inhibitors; P. falciparum luciferase reporter growth, 96 h; further: potency means the concentration at half of the fitted maximal effect; on the % scale 0 is the no-effect control and ±100 the full control effect
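Plates of compound plus infected erythrocytes (2% hematocrit, 0.05% parasitemia final) incubate 96 hours, 37 C, 5% CO2. Detection reagent added; reduced luminescence from the parasites' luciferase reporter flags inhibition.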
Pf growth 48h: inhibits P. falciparum growth in the first generation, 48 h; Potency, µM (doses to about 28.7 µM), inactives show at the highest dose activity change, negative = inhibition, usual class: inhibitors; AID 504832; hit rate 5.9% among 310,000; P. falciparum luciferase growth in erythrocytes, 48 h; further: potency means the concentration at half of the fitted maximal effect; on the % scale 0 is the no-effect control and ±100 the full control effect
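A one-generation exposure of luciferase-tagged malaria parasites in RPMI 1640/Albumax erythrocyte culture, 37 C and 5% CO2. Inhibition is inferred from decreased luminescence after adding detection reagent.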
Cycloheximide cs: counter-screen for Shiga toxin inhibitors: cycloheximide protein synthesis inhibition; cell reporter, cycloheximide protein synthesis inhibition counterscreen; max response, %; hit rate 12% among 300,000; in the data active means max response mostly above about 13%, no sharp cut-off; inactive means mostly below about 14%; further: read at 38.3 µM for the half of the compounds with a filed dose; 0% is about no effect
NS1 inh: inhibitors of influenza NS1 protein function; hit rate 0.4% among 270,000; Potency, µM (top dose mostly 46.1 µM), for the others: top-dose activity, positive = more growth; calls by dose curve; further: potency means the concentration at half of the fitted maximal effect; actives are rising curves; nearly all actives have a fitted effect of over 50% in size
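Recovery from NS1-induced slow growth read by OD600 in budding yeast switched to galactose assay medium (pH 6.0, -URA) at 1:100 dilution. Compound 23 nl per well; the matching strain lacking NS1 serves as control.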
An asterisk follows results filed as active; i = inactive; ? = inconclusive; · = no result shown; [ ] = remark or other dose. An excerpt weighted towards active compounds, which were near 21% of everything screened. Unless noted, the call rests on the fitted dose curve; in most records, active means well fitted inhibition curve with a large enough effect; inconclusive means small, poorly fitted or top-dose-only effect, or another doubt; inactive means no such curve, though single readings can be large or run the other way.

SMILES	SARS PLpro yeast	Shiga inhibitor	Pf growth 96h	Pf growth 48h	Cycloheximide cs	NS1 inh
CCCCC(=O)N1CCN(c2nc3ccc(Br)cc3s2)CC1	-13%	45*	18%	48%	26*	-21%
COc1cc(C(=O)Nc2ccc3c(c2)N(C(=O)CCN(C)C)c2ccccc2CC3)cc(OC)c1OC	0%	-6	9.3µM*	10µM*	-4	-2%
CCC(Sc1nc(C)cc(C)n1)C(=O)Nc1nccs1 (centres undefined)	7%	-26	13µM*	?	-8	3%
COC(CN(C)C(C(=O)NC1CCCCC1)c1ccccc1)OC (centres undefined)	1%	-8	-25%	-22%	-4	·
CCN1CCN(/C=N/c2nc(C)cs2)CC1	-4%	76*	-13%	99%	33*	-1%
Cc1c(C=C2C(=O)c3ccccc3C2=O)cc(C#N)n1C	1%	-4	40%	-1%	2	1%
O=C(N/N=C\c1ccncc1)c1ccccc1O	1%	20	23%	101%	22	·
COc1cccc(C2=NN(S(C)(=O)=O)C(c3cccs3)C2)c1 (centres undefined)	0%	40*	?	79%	35*	-2%
CCN(CC)S(=O)(=O)c1cccc(N=Nc2c(O)c3ccccc3oc2=O)c1	0%	16	9%	17%	2	2%
Cc1c(C(=O)Nc2ccccc2N2CCN(C)CC2)oc2ccc(F)cc12	-1%	·	?	?	·	·
CC(=O)Nc1sc2c(c1CN1CCN(c3ccccn3)CC1)CCCC2	-2%	-13	1%	?	-1	-17%
COc1ccc(-c2nn(-c3ccccc3)cc2/C=N/n2cnnc2)cc1OC	0%	-2	-14%	?	-3	-7%
Cc1ccc(C(=O)N/N=C/c2ccc(-c3ccccc3[N+](=O)[O-])o2)cn1	-6%	20	-12%	-20%	19*	-28%
COc1ccccc1CN1C[C@@H]2C[C@@H](c3[nH]c4ccc(C)cc4c3C)N3CCC[C@@]23C1=O	0%	-10	-14%	7.4µM*	7	1%
COc1ccc(CNC(=O)COC(=O)[C@H](Cc2ccccc2)NC(=O)c2cccs2)cc1	1%	·	·	·	·	·
CCOC(=O)c1cnc(-n2nc(C)cc2C)nc1Oc1ccc(C#N)cc1	-4%	-8	6%	94%	-4	6%
O=C(CCN1CCOCC1)NNC(=O)/C(=C/c1ccccc1)NC(=O)c1ccccc1	-2%	-18	20%	15%	9	·
C/C(=N\NC(=O)c1cccnc1)c1cc(C)oc1C	-9%	47	7%	11%	11	3%
COc1ccc(-n2nc(C(=O)NCC(=O)NC(C)C)c3ccccc3c2=O)c(OC)c1	1%	-5	20%	15%	-3	0%
CCCCc1nc2ccccc2n2cc3c(=O)n(C)c(=O)n(C)c3c12	·	·	·	·	·	7%
Cc1ccc(-c2csc(N(CC3CCCO3)C(=O)c3ccco3)n2)cc1 (centres undefined)	-101%	40*	?	?	23*	-15%
O=[N+]([O-])c1ccc(NCCc2ccccc2)c(Br)c1	-6%	35	4%	·	11	-6%
COC(=O)c1sccc1NC(=O)Nc1ccc(OC)cc1	-15%	108*	7%	67%	35*	-43%
O=C(CN1CCN(Cc2ccccc2Cl)CC1)N/N=C/C=C/c1ccco1	-2%	-5	0%	-2%	-2	2%
COc1ccc(C(=O)CCC(=O)N2CCN(c3ccc([N+](=O)[O-])cc3)CC2)cc1	-13%	-5	?	4%	-4	2%
SMILES	SARS PLpro yeast	Shiga inhibitor	Pf growth 96h	Pf growth 48h	Cycloheximide cs	NS1 inh
CCOc1cc(C(=O)N/N=C/c2ccoc2)cc(OCC)c1OCC	-1%	-10	?	-8%	-3	12%
O=C1CN(C(=O)COC(=O)c2c(F)cccc2Cl)c2ccccc2N1	-7%	·	·	·	·	·
c1ccc(CSc2snnc2-c2ccccc2)cc1	-8%	42*	0%	-1%	44*	-5%
O=Cc1cn(-c2ccccc2)nc1-c1ccc2c(c1)OCCO2	-55%	99*	?	394%	57*	-21%
CCCNS(=O)(=O)c1ccc(NC(=O)c2ccccn2)cc1	-1%	92*	10µM*	77%	29	0%
O=C(/C=C/c1ccccc1Cl)c1ccc(O)cc1	-8%	54*	?	52%	29*	-68%
Cc1ccc(-c2c[n+]3c(n2-c2ccccc2)CCC3)cc1	0%	-9	0.15µM*	1.5µM*	1	2%
COc1cc(CNCc2ccccn2)ccc1OCc1ccccc1Cl	14%	33	?	?	13*	6%
O=C(Nc1cccc(O)c1)c1cccc(C(=O)Nc2cccc(O)c2)c1	2%	-4	?	-23%	-2	10%
COc1ccccc1C1CN=NC12CCCc1ccccc1C2=O (centres undefined)	-4%	-6	17µM*	9.3µM*	-4	2%
O=Cc1ccc(-c2ccccc2C(=O)O)o1	0%	17	1%	16%	-3	0%
Cc1ccc(CN2CCCN(Cc3ccccc3C)S2(=O)=O)cc1	-5%	-4	44%	38%	2	-6%
CCCNC(=O)C1(CC2CC(c3ccccc3)=NO2)CCN(C(=O)C2CCCC2)CC1 (centres undefined)	-7%	·	15µM*	13µM*	·	·
CCOc1ccc2nc(N/C(N)=N/C(=S)Nc3ccc(C)c(C)c3)nc(C)c2c1	6%	7	6.6µM*	6.6µM*	-6	6%
Cc1ccc(S(=O)(=O)C2(C(=O)Nc3ccc(Br)cc3)CC2)cc1	-1%	46	-29%	-11%	32*	·
CCOn1c(=O)c(-c2cc(OC)ccc2OC)[n+]([O-])c2ccccc21	0%	-5	?	-54%	-2	-2%
OCCn1c(CSc2nc3ccccc3n2CCO)nc2ccccc21	2%	-18	?	-2%	-4	6%
COCCn1c(-c2cccs2)csc1=Nc1cccnc1	-4%	-28	?	-4%	2	-2%
COc1ccc(CNC(=O)CSc2nc3ccc(OC)cc3[nH]2)cc1	1%	-2	13%	-5%	1	-6%
CCOC(=O)C1CCN(c2nc3c(C)cccn3c(=O)c2/C=C(\C#N)S(=O)(=O)c2ccccc2)CC1	0%	-10	?	9.3µM*	-5	21%
